# From PubChem BioAssay
# In the library only some 19% were active in any assay of this set; here they are far more common.
# MARV entry inh = qHTS for inhibitors of binding or entry into cells for Marburg Virus; Marburg virus pseudotyped entry inhibition, cell reporter; Potency, µM (highest dose often 37.8 µM), most hits filed as inhibitors; hit rate 1.8% among 300,000; AID 540276, 2011; calls by dose curve; tested in HEK293 cells
# Pf growth 48h = Primary qHTS for delayed death inhibitors of the malarial parasite plastid, 48 hour incubation | P. falciparum luciferase growth in erythrocytes, 48 h | Potency, µM (highest dose often 28.7 µM), actives largely listed as inhibitors | hit rate 5.9% among 310,000
#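 A one-generation exposure of luciferase-tagged malaria parasites in RPMI 1640/Albumax erythrocyte culture, 37 C and 5% CO2. Inhibition is inferred from decreased luminescence after adding detection reagent.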
# Shiga inhibitor = A qHTS for Small Molecule Inhibitors of Shiga Toxin | Vero cells, Shiga toxin protein synthesis inhibition reporter | inhibition, % at 38.7 µM | hit rate 9.2% among 290,000 | AID 2315, 2010; in the data active = inhibition mostly above about 28%, no sharp cut-off; inactive = mostly below about 43%
# LASV entry inh = qHTS for Inhibitors of binding or entry into cells for Lassa Virus | Lassa virus pseudotype entry inhibition, cell reporter | Potency, µM (titrated, usually from 37.9 µM), hits mostly inhibitors | hit rate 1.2% among 300,000 | AID 540256, 2011; calls by dose curve; tested in HEK293 cells; also: nearly all actives have a fitted effect of over 50% in size
# Pf growth 96h = Primary qHTS for delayed death inhibitors of the malarial parasite plastid, 96 hour incubation. hit rate 6.9% among 320,000. P. falciparum luciferase reporter growth, 96 h. AID 504834, 2011. Potency, µM (highest dose often 28.7 µM), usual class: inhibitors
#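 Readout is luminescence from an integrated firefly luciferase in P. falciparum. Red cells, 2% hematocrit and 0.05% parasitemia final, were cultured with compound through two parasite generations (96 hours) at 37 C, 5% CO2.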
# CHX counter = Cycloheximide Counterscreen for Small Molecule Inhibitors of Shiga Toxin; max response, %; AID 2314, 2010; hit rate 12% among 300,000; cell reporter, cycloheximide protein synthesis inhibition counterscreen; in the data active = max response mostly above about 13%, no sharp cut-off; inactive = mostly below about 14%; also: read at 38.3 µM for the half of the compounds with a filed dose
# Numbers stand for hits; n = inactive; u = inconclusive; x = no result given; + = active, no number; [ ] = dose if it differs, or a comment. Unless noted, calls follow the shape of the dose curve; as a rule, active = well fitted inhibition curve with a large enough effect; inconclusive = small, poorly fitted or top-dose-only effect, or another doubt; inactive = no such curve, though single readings can be large or run the other way.
SMILES,MARV entry inh,Pf growth 48h,Shiga inhibitor,LASV entry inh,Pf growth 96h,CHX counter
C=CCOC(=O)C1=C(C)NC(SCC(=O)Nc2nccs2)=C(C#N)C1c1ccc(Cl)cc1 (centres undefined),u,2.1µM,n,n,2.1µM,n
CCOC(=O)c1ccc2[nH]c3c(c2c1)CCCC3C(=O)OCC (centres undefined),n,n,n,n,u,n
COc1ccc(NC(=S)N2CCC(NC(=O)c3ccco3)CC2)cc1,u,n,n,n,n,n
c1ccc2c3c([nH]c2c1)C(C1CCCCC1)N(Cc1ncc[nH]1)CC3 (centres undefined),n,2.1µM,n,n,u,n
COc1ccc(-c2nnc(N(C)C(=O)c3ccco3)s2)cc1OC,n,n,n,n,n,n
CCN(CC)CCCN(C(=O)c1ccco1)c1nc(-c2ccc(Cl)cc2)cs1,u,1.47µM,n,u,u,n
Cc1ccc(NC(=O)CCN2CCC(Cc3ccccc3)CC2)cc1,u,7.38µM,x,u,10.4µM,n
COCCNC(=O)c1c(NC(=O)c2cc(=O)c3cc(Cl)ccc3o2)sc2c1CCCC2,u,x,x,n,x,x
CC(=O)N1CCc2cc(S(=O)(=O)N3CC(C)CC(C)C3)ccc21 (centres undefined),n,n,n,n,u,n
CC(C)(C)c1ccccc1NC(=O)NC1CCN(Cc2c(F)cccc2Cl)CC1,n,7.4µM,n,n,u,n
Cc1cc2oc(=O)cc(CN3CCCCC3)c2cc1C(C)C,u,7.4µM,n,n,n,n
Cn1nc(C(=O)NC(C)(C)C)c2ccccc21,n,n,n,u,n,n
CCOC(=O)c1cn[nH]c1NC(=S)Nc1ccc(Cl)cc1,u,n,58,u,n,58
Cc1ccc(NC(=O)c2cnc(N3CCN(c4ccccn4)CC3)c3ccccc23)c(Br)c1,u,u,n,u,u,n
CN(C)S(=O)(=O)c1ccc(C(=O)Nc2cc(S(=O)(=O)Nc3ccccc3Cl)ccc2N2CCCCC2)cc1,n,2.3µM,n,5.2µM,1.3µM,n
FC(F)(F)c1nc2ccccc2n2c(-c3ccc(Cl)cc3)nnc12,u,n,n,u,n,n
COc1cccc(C(Nc2ccccn2)c2c(NC(=O)c3ccco3)sc(C)c2C)c1 (centres undefined),u,8.3µM,n,u,u,n
Cc1nc2sc3c(c2c2nnc(SCC(=O)NCc4ccco4)n12)CCCC3,u,n,+,n,n,28
CN(C)C(CNC(=O)CSc1nc2ccccc2c(=O)n1Cc1ccco1)c1ccccc1 (centres undefined),u,u,x,n,u,x
O=C(Nc1ccc(F)cc1)c1sccc1SCc1cccc(C(F)(F)F)c1,n,9.3µM,n,n,u,n
O=C(NN1C(=O)c2ccccc2C1=O)c1ccncc1,x,n,n,x,n,n
CC(C)NCC(O)(c1ccc(Cl)cc1)c1ccc(Cl)cc1,u,11.7µM,n,n,1.47µM,n
COc1cc([N+](=O)[O-])c2nccnc2c1,n,n,n,n,9.28µM,n
CCCOC(=O)c1ccc(NC(=O)Cc2cccs2)cc1,u,n,50.5,n,n,34.5
CCOc1ccc(C2=Nc3ccc(Br)cc3C(c3ccc(N4CCOCC4)cc3)=NN2)cc1,n,10.4µM,56.3,n,u,44.1
SMILES,MARV entry inh,Pf growth 48h,Shiga inhibitor,LASV entry inh,Pf growth 96h,CHX counter
Cn1c(=O)oc2cc(S(=O)(=O)NCC3CCCO3)ccc21 (centres undefined),n,x,x,n,x,x
Cn1c(-c2cccc([N+](=O)[O-])c2)cnc1NCc1cccc(F)c1,x,n,n,x,4.7µM,n
CC(=O)Nc1cc2c3c(c1)CCC(=O)N3CCC2,x,n,n,x,n,n
C#CCN1C(=O)C2(OCCO2)c2ccccc21,n,n,n,n,u,n
CC(C)c1ccc(NC(=O)N2CCc3ccccc3C2)cc1,u,n,95.7,u,n,41.7
CC(=O)c1ccc(OCCCC(=O)OCC(=O)N2CCN(c3ccccc3)CC2)cc1,n,x,n,n,9.28µM,n
CCn1nc(C)cc1C(=O)N1CCCC(N2CCN(c3ccccc3OC)CC2)C1 (centres undefined),n,x,x,u,x,x
O=S(=O)(c1ccc(Cl)cc1)N1CCC(n2cccc2)CC1,n,n,n,u,n,n
Cc1ccccc1CSCC(=O)c1c(N)n(CC(C)C)c(=O)n(C)c1=O,u,n,n,n,x,n
C#CC(=O)N(c1cc(OC)ccc1OC)C(C(=O)NC1CCCC1)c1cccs1 (centres undefined),2µM,n,n,3.55µM,n,n
Cc1ccc(N(C)S(=O)(=O)c2c(-c3ccccc3)csc2C(=O)O)cc1,n,x,x,n,x,x
CCN(CC)CCN(C(=O)c1ccc2c(c1)CCCC2)c1nc2ccc(F)cc2s1,u,u,n,n,u,n
CCN(C(=O)c1cc2c(=O)[nH]c3ccc(C)cc3c2s1)c1ccc(F)cc1,x,u,n,x,u,n
Cc1nc2cc(NC(=O)c3ccc(Br)s3)ccc2s1,x,n,117,x,n,63
CC(OC(=O)c1ccc(Cl)c(S(=O)(=O)N2CCOCC2)c1)C(=O)Nc1ccc(S(N)(=O)=O)cc1 (centres undefined),n,u,x,n,n,x
CC(=O)Oc1ccc(C(=O)Nc2ccccc2NC(=O)c2ccc(OC(C)=O)cc2)cc1,x,n[0.00184 µM],n,x,u,n
Cc1ccsc1C(=O)OCC(=O)c1ccc(OC(F)F)cc1,x,n,x,x,n,x
CC(C)CC(O)(c1ccccc1)C(CN1CCOCC1)c1ccccc1 (centres undefined),n,n,n,n,n,20
Cc1ccc(/C=N/NC(=O)c2cc(-c3cccnc3)nc3ccccc23)cc1,u,n,n,u,n,n
O=S(=O)(c1ccccc1)N1N=C(c2cccs2)CC1c1cccc(O)c1 (centres undefined),n,n,n,u,u,n
CCc1nc(-c2ccc(-c3ccc(OC)cc3)nc2OC)no1,u,n,+,u,n[5.75 µM],40
O=C(c1ccccc1)N1CCC(c2nc(-c3ccc(S(=O)(=O)N4CCOCC4)cc3)no2)CC1,n,u,n,u,u,n
Cc1cc(C(=O)N[C@H](c2ccccc2)[C@@]2(C)C[C@@H]2[C@@H](C)C(=O)Nc2ccc3ccccc3c2)no1,u,u,n,u,11.7µM,n
Cc1ccc(Nc2nc(-c3sc(NC(=O)c4cccc(Cl)c4)nc3C)cs2)cc1,n,2.3µM,n,x,4.1µM,n
COc1ccc(-n2c(=O)[nH]c3ccccc3c2=O)c(OC)c1,n,n,n,n,x,n
Cc1cc(C)cc(NC(=O)CN2CCN(CCN=CC3=C(O)CC(C)(C)CC3=O)CC2)c1,n,n,n,n,n,n
